Results: PubChem BioAssay (NCI)
About 79,000 compounds went through this panel and 15% of them were active in at least one assay; those are over-represented in the sample as a whole. Values without a mark were called inactive. Activity calls are given as the source filed them. Cut-off read from the data, not from the text of the source: active = growth inhibition above about 70%; inactive = the rest.

Assay: NCI Yeast Anticancer Drug Screen. Data for the mlh1 rad18 strain (AID 175)
Conditions: S. cerevisiae mlh1 rad18 strain growth inhibition; at 50.0 µM (retest, dose inferred, filed as 5.0); hits give high values
Procedure, shortened: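 Vehicle-treated cultures served as the reference for growth inhibition in a yeast strain carrying DNA damage repair alterations exposed to each compound.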

SMILES	growth inhibition
OCCSCc1cc(Cl)cc(Cl)c1O	91% (active)
CC(=O)Nc1ccccc1C(O)(c1ccccc1)c1ccccc1	1%
Cc1cc(N=Nc2ccccc2C)c(N)cc1N	90% (active)
O=C(Nc1ccc(Cl)cc1)Nc1nnc(/C=C/c2ccc(Cl)c(Cl)c2)o1	-16%
CCCCCCCCCCCC(=O)OCCOC(=O)CCCCCCCCCCC	-6%
CCN(C(C)=O)c1ccc2c(c1)Cc1ccccc1-2	97% (active)
O=[N+]([O-])c1cccn2nc(C3OC(CO)C(O)C3O)nc12 (stereo not drawn)	3%
Oc1cc(CNCc2ccccc2)c(O)c(CNCc2ccccc2)c1	15%
N#CSC#Cc1ccc(C#CSC#N)cc1	98% (active)
O=C(O)/C=C/C(=O)NNc1nc2ccccc2s1	20%
COc1ccc2c(c1)[n+]([O-])c(-c1ccc(C)cc1)c(N)[n+]2[O-]	98% (active)
C=CCc1cc([N+](=O)[O-])ccc1O	93% (active)
CC(C)C1=CC23CCC4C(C)(C(=O)O)CCCC4(C)C2CC1c1c(O)ccc(O)c13 (stereo not drawn)	99% (active)
NC(=O)C(CCc1cccc2ccccc12)c1ccccc1 (stereo not drawn)	14%
CC(CO)CCC(=O)C(C)C1C(=O)CC2CC3CC(O)CCC3(C)CC21C (stereo not drawn)	89% (active)
Oc1c(Cl)cc(Cl)cc1/C=C1\C=Nc2ccccc21	-3%
CCCC(C(=O)OCCN1CCCC1(C)C)C1CCCC1 (stereo not drawn)	68%
OCCN1CCN(CCCN2c3cc(Cl)ccc3Sc3ccsc32)CC1	97% (active)
O=C(O)/C=C/c1ccc2c(c1)CCCC2	87% (active)
CC(NNC(=S)N1CCCC1)c1ccc2ccccc2n1 (stereo not drawn)	98% (active)

SMILES	growth inhibition
c1cc(CCSSCCc2ccncc2)ccn1	92% (active)
CCOC(=O)C(N=Nc1ccc(Br)c(C)c1)C(C)=O (stereo not drawn)	88% (active)
N#CC(C(=O)CCCC(=O)Nc1cccc([N+](=O)[O-])c1)c1cccc2ccccc12 (stereo not drawn)	18%
Cc1ccc(S(=O)(=O)NNC(=O)c2sc(-c3nc(C)c(C(=O)NNS(=O)(=O)c4ccc(C)cc4)s3)nc2C)cc1	98% (active)
Nc1nc(Cl)cc(Nc2ccc(Cl)c(Cl)c2)n1	79% (active)
CN(C)C=Nc1c2ccccc2nc2ccccc12	84% (active)
Cc1cc(N=[N+]=[N-])c2cc(C3CCCCC3)ccc2n1	99% (active)
CCN(CC)C(=O)CCCCC(=O)OC(C)C	-11%
CC12CCC(C(Br)(Br)C1=O)C2(C)C (stereo not drawn)	68%
CCCCCCCCN(CCCCCCCC)C(=O)C(C)O (stereo not drawn)	98% (active)
O=C1C=CC(=O)C1=Cc1ccc(Cl)c(Cl)c1	99% (active)
COc1ccc([N+](=O)[O-])cc1NC(=O)Nc1ccc(C(=O)OCC(C)C)cc1	3%
CCOC(=O)n1c2ccccc2c(=O)n1CCO	-11%
CC(=O)OC12CCC3C4CC=C5CC(O)CCC5(C)C4C(=O)C3C1(C)N1CC(C)CC(O)C1C2C (stereo not drawn)	59%
Cc1cccnc1NC(=S)Nc1ccccc1Cl	99% (active)
CS(=O)(=O)OCCN(CCOS(C)(=O)=O)c1ccc(C=Nc2ccc(-c3cnc(-c4ccc(Cl)cc4)s3)cc2)c(Cl)c1	89% (active)
CC1(Cc2ccccc2)CCCC(C=O)C1=O.[Cu+2] (stereo not drawn)	99% (active)
C[N+]1(c2ccccc2)C=C(c2ccccc2)SC1=S (stereo not drawn)	75% (active)
CC12CCC3c4cc(O)ccc4CCC3C1CCC2O (stereo not drawn)	67%

Same assay, conditions: S. cerevisiae mlh1 rad18 strain growth inhibition; at 50.0 µM; hits give high values

SMILES	growth inhibition
OCCSCc1cc(Cl)cc(Cl)c1O	78.8% (active)
CC(=O)Nc1ccccc1C(O)(c1ccccc1)c1ccccc1	-31.2%
Cc1cc(N=Nc2ccccc2C)c(N)cc1N	99.5% (active)
O=C(Nc1ccc(Cl)cc1)Nc1nnc(/C=C/c2ccc(Cl)c(Cl)c2)o1	-12.1%
CCCCCCCCCCCC(=O)OCCOC(=O)CCCCCCCCCCC	7.4%
CCN(C(C)=O)c1ccc2c(c1)Cc1ccccc1-2	96.8% (active)
O=[N+]([O-])c1cccn2nc(C3OC(CO)C(O)C3O)nc12 (stereo not drawn)	-4.65%
Oc1cc(CNCc2ccccc2)c(O)c(CNCc2ccccc2)c1	17%
N#CSC#Cc1ccc(C#CSC#N)cc1	89.2% (active)
O=C(O)/C=C/C(=O)NNc1nc2ccccc2s1	70.2% (active)
COc1ccc2c(c1)[n+]([O-])c(-c1ccc(C)cc1)c(N)[n+]2[O-]	99.2% (active)
C=CCc1cc([N+](=O)[O-])ccc1O	90.8% (active)
CC(C)C1=CC23CCC4C(C)(C(=O)O)CCCC4(C)C2CC1c1c(O)ccc(O)c13 (stereo not drawn)	99% (active)
NC(=O)C(CCc1cccc2ccccc12)c1ccccc1 (stereo not drawn)	98.4% (active)
CC(CO)CCC(=O)C(C)C1C(=O)CC2CC3CC(O)CCC3(C)CC21C (stereo not drawn)	90.3% (active)
Oc1c(Cl)cc(Cl)cc1/C=C1\C=Nc2ccccc21	4.95%
CCCC(C(=O)OCCN1CCCC1(C)C)C1CCCC1 (stereo not drawn)	40%
OCCN1CCN(CCCN2c3cc(Cl)ccc3Sc3ccsc32)CC1	98.1% (active)
O=C(O)/C=C/c1ccc2c(c1)CCCC2	62.9%
CC(NNC(=S)N1CCCC1)c1ccc2ccccc2n1 (stereo not drawn)	96.4% (active)

SMILES	growth inhibition
c1cc(CCSSCCc2ccncc2)ccn1	30.3%
CCOC(=O)C(N=Nc1ccc(Br)c(C)c1)C(C)=O (stereo not drawn)	97.5% (active)
N#CC(C(=O)CCCC(=O)Nc1cccc([N+](=O)[O-])c1)c1cccc2ccccc12 (stereo not drawn)	31.2%
Cc1ccc(S(=O)(=O)NNC(=O)c2sc(-c3nc(C)c(C(=O)NNS(=O)(=O)c4ccc(C)cc4)s3)nc2C)cc1	15%
Nc1nc(Cl)cc(Nc2ccc(Cl)c(Cl)c2)n1	89.8% (active)
CN(C)C=Nc1c2ccccc2nc2ccccc12	76.3% (active)
Cc1cc(N=[N+]=[N-])c2cc(C3CCCCC3)ccc2n1	96.8% (active)
CCN(CC)C(=O)CCCCC(=O)OC(C)C	21.9%
CC12CCC(C(Br)(Br)C1=O)C2(C)C (stereo not drawn)	88.7% (active)
CCCCCCCCN(CCCCCCCC)C(=O)C(C)O (stereo not drawn)	94% (active)
O=C1C=CC(=O)C1=Cc1ccc(Cl)c(Cl)c1	99% (active)
COc1ccc([N+](=O)[O-])cc1NC(=O)Nc1ccc(C(=O)OCC(C)C)cc1	74.9% (active)
CCOC(=O)n1c2ccccc2c(=O)n1CCO	50%
CC(=O)OC12CCC3C4CC=C5CC(O)CCC5(C)C4C(=O)C3C1(C)N1CC(C)CC(O)C1C2C (stereo not drawn)	47%
Cc1cccnc1NC(=S)Nc1ccccc1Cl	89.5% (active)
CS(=O)(=O)OCCN(CCOS(C)(=O)=O)c1ccc(C=Nc2ccc(-c3cnc(-c4ccc(Cl)cc4)s3)cc2)c(Cl)c1	92.3% (active)
CC1(Cc2ccccc2)CCCC(C=O)C1=O.[Cu+2] (stereo not drawn)	44.9%
C[N+]1(c2ccccc2)C=C(c2ccccc2)SC1=S (stereo not drawn)	74.8% (active)
CC12CCC3c4cc(O)ccc4CCC3C1CCC2O (stereo not drawn)	37%
